Compound activity deposited in PubChem BioAssay by several laboratories.
Sampled rows, rich in hits. Any-hit rate of the full collection: about 1.5%.
miR122 inh: miR-122 Renilla sensor signal increase in Huh7, primary screen, miR-122 inhibitor project, cell-based, single point, plate reader | Huh7 miR-122 Renilla luciferase sensor, 48 h; neutral wells = 0, positive control = 100 | actives 0.3% (n = 340,000) | activation (reporter increase), % at 12.5 µM;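 active = mean replicate activation score at least 90 and every replicate individually at or above 90; inconclusive = only one of the two criteria met; inactive = neither criterion met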;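 also: higher luciferase means less miR-122 activity so hits act as miR-122 inhibitors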
Glyco luc inh: increase of ERlucT glycosylation luciferase signal, primary screen, N-linked glycosylation inhibitor project, D54 ERlucT cells, luminescence, set 2; actives 0.23% (n = 360,000); reporter increase, % at 12.5 µM; D54 ERlucT glycosylation luciferase reporter, 24 h; percent of 100 nM tunicamycin response; AID 588692, 2011;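 active = mean luciferase reporter signal, scaled so untreated is 0 and the glycosylation-blocking control 100, at or above a set limit in every replicate; inconclusive = mean reaches the limit but not every replicate does; inactive = mean below the limit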;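 also: luciferase carries N-glycosylation sites so blocking glycosylation raises the light; 0% = median of neutral control wells and 100% = median of 100 nM tunicamycin wells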
DNA FID counter: compounds displacing fluorescent DNA intercalator, primary screen, artefact control for HCV NS3 helicase inhibitor project, biochemical, FID fluorescence. inhibition, % at 7.9 µM. AID 1845, 2009. DNA fluorescent intercalator displacement. actives 0.17% (n = 290,000); in the data active = inhibition above about 37%;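 also: 0% = vehicle and 100% = reference compound; higher means more ethidium bromide displaced from hairpin DNA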
NRP1-CendR mod: modulators of CendR peptide binding to NRP-1, primary screen, biochemical, fluorescence polarization, uHTS; FAM-RPARPAR peptide binding to NRP-1; Neuropilin-1 (Homo sapiens), O14786; inhibition, % at 25 µM; AID 602438, 2012; actives 0.85% (n = 360,000);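 active = inhibition or corrected inhibition above about 18%, plus a signal ratio from 0.5 to 1.5, limit read from the data, passing the limit was not always enough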
RAD52 inh: RAD52 DNA annealing inhibitors, primary screen, biochemical, FRET, single point, set 2; actives 0.46% (n = 360,000); AID 651710, 2012; DNA repair protein RAD52 homolog (Homo sapiens), P43351; recombinant RAD52 DNA annealing, FRET fluorescence; inhibition, % at 18.7 µM;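 active = every replicate showing at least 50% inhibition; inconclusive = mean inhibition at least 50% but not in every replicate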
Target sequence (P43351 whole entry, looked up): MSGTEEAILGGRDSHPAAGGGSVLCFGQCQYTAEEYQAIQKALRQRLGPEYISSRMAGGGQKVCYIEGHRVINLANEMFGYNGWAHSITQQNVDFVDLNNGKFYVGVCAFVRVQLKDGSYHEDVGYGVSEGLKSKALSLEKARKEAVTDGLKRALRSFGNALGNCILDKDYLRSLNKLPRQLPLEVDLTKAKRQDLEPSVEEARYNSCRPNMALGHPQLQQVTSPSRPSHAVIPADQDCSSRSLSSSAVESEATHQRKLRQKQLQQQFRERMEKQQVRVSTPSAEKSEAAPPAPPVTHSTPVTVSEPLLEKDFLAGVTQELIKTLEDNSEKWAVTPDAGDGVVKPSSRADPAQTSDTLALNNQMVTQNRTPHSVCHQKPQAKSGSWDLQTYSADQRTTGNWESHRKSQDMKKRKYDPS
RAD54 branch: inhibitors of human RAD54 branch migration, primary screen, biochemical, fluorescence, single point | DNA repair and recombination protein RAD54-like (Homo sapiens), Q92698 | RAD54 Holliday junction branch migration, FAM/BHQ fluorescence | inhibition, % at 10.4 µM | actives 0.14% (n = 360,000) | AID 602329, 2012;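 active = mean normalized replicate activity at least 40 and at least half of replicates scoring 40 or more; inconclusive = only one of the two criteria met; inactive = mean below 40 and under half of replicates reaching 40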;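 also: 0% = median of neutral control wells and 100% = median of positive control wells; inhibitors cause a drop in the FAM fluorescence signal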
RAD52 DNA ctr: DNA-binding compounds via dye displacement, dose response, artefact control for RAD52 inhibitor project, biochemical, fluorescence polarization, cherry-pick; shares compounds with RAD52 inh; Salmon sperm DNA/acridine orange FP displacement; AC50, µM; actives 8% (n = 1,000);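 active = fitted half-maximal concentration for signal loss at or below twice the highest dose tested, in every separate run, actives reach about 64 µM in these data; inconclusive = runs disagree, or flat partial signal loss, or poor fit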
Active calls of the source: *; i = inactive; ? = inconclusive; . = no result given; [ ] = another dose, or the depositor's remark.

SMILES	miR122 inh	Glyco luc inh	DNA FID counter	NRP1-CendR mod	RAD52 inh	RAD54 branch	RAD52 DNA ctr
CN(C)CCCN1c2ccc(O)cc2Sc2ccc(Cl)cc21	.	10	.	-7	49	28	.
Cc1c2cnn(-c3ccccc3)c(=O)c2c(C)n1CCCC(=O)NCCN1CCN(C)CC1	.	0	3	3	58*	.	i
OCCN1CCN(CCCN2c3ccccc3Sc3ccc(C(F)(F)F)cc32)CC1	-3	-1	24	6	56*	?	i
CO[C@@H]1CN(C)C(=O)c2ccc(NC(=O)Nc3cccc(Cl)c3)cc2OC[C@H](C)NC[C@@H]1C	15[16.7 µM]	.	.	.	28	-4	.
O=S(=O)(c1ccc(Cl)cc1)N1CCN(Cc2cccc(OCCO)c2)CC1	.	.	.	.	16	.	.
COCCNC(=O)C[C@@H]1CC[C@@H]2[C@H](COc3ccc(NC(=O)C4CCCC4)cc3C(=O)N2C)O1	-4[16.7 µM]	.	.	.	5	-7	.
Cc1ccc2nc(N(CCCN(C)C)C(=O)c3cc(-c4cccs4)nc4ccccc34)sc2c1	-12	-5	36	4	54*	-17	i
Cc1n[nH]c(C)c1S(=O)(=O)N1CCC(C(=O)O)CC1	2	3	-3	-1	.	-1	.
CCC(C)(C)c1ccc(OCCCC[n+]2cccc(C)c2)c(C(C)(C)CC)c1	.	13	21	3	76*	.	i
CCCCCC[N+](C)(C)CC/C=C1/c2ccccc2Sc2ccc(Cl)cc21	.	1	22	6	63*	.	i
C[C@@H]1CN([C@H](C)CO)C(=O)c2cccc(NC(=O)Nc3ccc(F)cc3)c2O[C@@H]1CN(C)S(=O)(=O)c1cn(C)cn1	0[16.7 µM]	.	.	.	.	.	.
C[C@@H]1CN([C@@H](C)CO)C(=O)c2cccc(NC(=O)C3CCCCC3)c2O[C@@H]1CN(C)Cc1ccccc1	.	.	.	.	2	.	.
CN1CCN(CCCN2c3ccccc3Sc3ccc(Cl)cc32)CC1	4	1	29	3	79*	13	i
C/C(=N\NS(=O)(=O)c1ccc(C)cc1)c1ccc(C)o1	9	0	-4	7	-5	9	.
CCOC(=O)c1cc(NC(=O)N(C(C)C)C2CCCCC2)c(C)nc1C	1	1	-7	9	96*	-10	i
COC(=O)[C@]1(C)CCC[C@@]2(C)C3CC[C@@]4(C)C[C@]3(CCC21)CC(=O)N4C (some centres not stated)	-1	0	.	13	0	-5	.
O=C(CN1CCCCC1)Nc1ccc(N2CCCCCC2)cc1	.	-5	20	-10	62*	.	i
NC(N)=N/N=C(\N=Nc1ccccc1)c1ccc(Cl)cc1	1	2	.	6	74*	.	i
Cc1ccc(S(=O)(=O)N2c3cc(C)ccc3OCC2C(C)(C)C)cc1 (configuration not stated)	65	5	1	10	.	0	.
CN1CCN(c2ccc(Cl)cc2NC(=O)CCN2C(=O)c3ccccc3C2=O)CC1	.	0	10	-5	83*	.	i
COc1ccc2c3c([nH]c2c1)[C@@H](CO)N(Cc1ccccc1)CC31CN(C)C1	.	.	.	.	3	.	.
C=CC(=O)Nc1cccc(Oc2ccnc3[nH]ccc23)c1	.	-8	.	4	.	-5	.
COC(=O)C1=C(C)N(Cc2cccc(C(F)(F)F)c2)C(=NCc2cccc(C(F)(F)F)c2)NC1c1ccc(Cl)cc1 (configuration not stated)	.	.	.	.	67*	.	i
O=C(NC1CCCCC1)N1CC(=O)N2[C@H](CO)[C@H](c3ccc(-c4cccc(F)c4)cc3)[C@H]2C1	.	.	.	.	9	.	.
N#C[C@H]1[C@@H](c2ccc(C3=CCCC3)cc2)[C@@H](CO)N1C(=O)c1ccccn1	.	.	.	.	-44	6	.
SMILES	miR122 inh	Glyco luc inh	DNA FID counter	NRP1-CendR mod	RAD52 inh	RAD54 branch	RAD52 DNA ctr
CN1CCN(CCCNc2nc3ccccc3c3nc(-c4ccccc4)nn23)CC1	-3	6	.	-10	66*	.	i
Nc1ccc(N2CCN(CCCCN3C(=O)C4CCCN4C3=O)CC2)cc1 (configuration not stated)	.	5	-2	-6	101*	.	i
CCC1Nc2ncnc(N3CCCCC3)c2N(Cc2ccccc2)C1=O (configuration not stated)	-2	2	.	3	-12	-7	.
CO[C@H]1CN(C)C(=O)c2ccc(NC(=O)Cc3ccccc3)cc2OC[C@H](C)N(CC2CC2)C[C@@H]1C	.	.	.	.	-10	.	.
C/C(CCC(C)C)=N\NS(=O)(=O)c1ccc(C)c([N+](=O)[O-])c1	14	0	-2	-7	-10	9	.
CC(C)C[C@@H]1CN=C(N)N1C[C@@H]1CCCN1C[C@@H](C(C)C)N1C[C@@H](Cc2ccccc2)N(CCc2ccc(Cl)c(Cl)c2)C1=N	-5	1	.	-1	51*	10	i
COC(=O)c1ccc(NC(=O)COC(=O)C2CCC2)cc1	-1	2	.	2	2	.	.
CC(C)NC(=O)Nc1ccc2c(c1)C(=O)N([C@@H](C)CO)C[C@H](C)[C@@H](CN(C)C(=O)Nc1ccc3c(c1)OCO3)OCCCC[C@@H](C)O2	-4[16.7 µM]	.	.	.	0	3	.
C=C1CCN([C@H](C(=O)Nc2ccc(OC)cc2)C(C)C)S(=O)(=O)c2ccccc21	0	-2	.	8	-24	-3	.
COc1ccc2c3c([nH]c2c1)C(C)N(CCC(=O)NN)CC3 (configuration not stated)	-3	-4	2	7	79*	27	i
CN(C)c1nc(N)c(C(=O)N=C(N)N)nc1Cl	-4	1	.	6	88*	41	i
CCSc1ccc2c(c1)N(CCCN1CCN(C)CC1)c1ccccc1S2	-3	-2	.	-3	63*	26	i
CCN1CCCC1CNC(=O)c1cc(N)ccc1OC (configuration not stated)	3	-2	.	-2	90*	32	i
CSc1ccc(C(=O)C2CCCN(S(=O)(=O)N(C)C)C2)cc1 (configuration not stated)	.	-1	-26	-1	-1	.	.
NC(N)=N/N=C/c1ccc(OCc2ccccc2Cl)cc1	-20	-13	28	9	27	13	i
